Molecules are shown by their SMILES. Out of some 400,000 compounds screened, about 2,100 (0.53%) were called active. Inconclusive results (about 14%) are left out. No rule for the calls is given here. This excerpt belongs to a sample that is enriched for actives.

Sequence of Ataxin-2 (Homo sapiens) (Q99700 whole entry): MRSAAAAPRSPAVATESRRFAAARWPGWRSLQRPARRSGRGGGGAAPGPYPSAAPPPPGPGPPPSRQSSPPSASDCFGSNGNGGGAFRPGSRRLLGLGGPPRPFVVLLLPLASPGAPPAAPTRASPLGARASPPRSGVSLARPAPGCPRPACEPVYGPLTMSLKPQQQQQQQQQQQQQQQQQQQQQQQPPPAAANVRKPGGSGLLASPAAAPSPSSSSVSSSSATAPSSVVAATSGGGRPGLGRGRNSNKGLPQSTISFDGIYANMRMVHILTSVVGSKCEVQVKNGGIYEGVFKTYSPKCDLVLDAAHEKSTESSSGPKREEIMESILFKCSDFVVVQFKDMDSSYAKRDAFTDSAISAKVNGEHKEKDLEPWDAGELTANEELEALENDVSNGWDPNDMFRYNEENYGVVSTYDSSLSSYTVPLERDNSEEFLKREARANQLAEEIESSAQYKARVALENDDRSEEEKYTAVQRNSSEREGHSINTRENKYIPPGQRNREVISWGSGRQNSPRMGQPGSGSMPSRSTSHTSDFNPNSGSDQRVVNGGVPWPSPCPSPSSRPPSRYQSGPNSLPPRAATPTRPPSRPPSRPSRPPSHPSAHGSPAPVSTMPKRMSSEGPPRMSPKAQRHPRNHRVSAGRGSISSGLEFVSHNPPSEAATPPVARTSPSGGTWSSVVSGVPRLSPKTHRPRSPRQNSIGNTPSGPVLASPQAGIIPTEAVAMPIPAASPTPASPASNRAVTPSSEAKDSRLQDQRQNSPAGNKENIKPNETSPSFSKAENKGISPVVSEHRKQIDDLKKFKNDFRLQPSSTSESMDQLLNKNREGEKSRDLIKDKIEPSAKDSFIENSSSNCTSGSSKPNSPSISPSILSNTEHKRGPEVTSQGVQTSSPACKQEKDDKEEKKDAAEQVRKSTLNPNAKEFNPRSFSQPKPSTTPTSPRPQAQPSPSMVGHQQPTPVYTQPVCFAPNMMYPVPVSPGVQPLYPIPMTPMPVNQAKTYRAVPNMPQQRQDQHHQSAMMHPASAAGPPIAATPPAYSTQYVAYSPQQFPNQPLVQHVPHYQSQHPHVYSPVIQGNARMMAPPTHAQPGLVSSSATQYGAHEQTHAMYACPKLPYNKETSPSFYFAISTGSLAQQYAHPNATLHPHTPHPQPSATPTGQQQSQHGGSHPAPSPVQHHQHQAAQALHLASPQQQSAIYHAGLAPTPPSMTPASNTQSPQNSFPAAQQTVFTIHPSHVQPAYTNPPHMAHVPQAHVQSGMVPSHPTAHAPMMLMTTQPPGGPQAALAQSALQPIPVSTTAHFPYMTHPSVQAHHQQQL

This experiment has as its target Ataxin-2 (Homo sapiens) (UniProt Q99700). The experiment in a line: qHTS for Inhibitors of ATXN expression. The format is functional. For orientation: In qHTS, concentration-response curves come from the screen itself.
As to `Cc1ccc(N(Cc2cc3ccccc3nc2O)C(=O)c2cccs2)cc1`, the Potency result was “inactive”.
In the case of `O=C(Cn1ncc2c1-c1ccccc1OC2)Nc1ccc(Cl)cn1`, the Potency result was “inactive”.
To `NC(=O)c1ccc(NC(=O)CNC(c2ccccc2)c2ccccc2)cc1` belongs “inactive”; to `Cc1cccc2c3c([nH]c12)CCNC3`, “inactive”.
In the case of `FC(F)(F)c1nnc(-c2ccccc2)nc1Sc1ccccc1`, the Potency was 39.8 µM (active).
To `O=C(Nc1cccc(Cl)c1)Nc1sccc1-c1nc2ccccc2s1` belongs “inactive”; to `Cc1cc(C(=O)COC(=O)[C@H](C)NC(=O)c2ccco2)c(C)n1Cc1ccco1`, “inactive”; to `COc1ccc(C(=O)Nc2ccc(S(=O)(=O)Nc3onc(C)c3C)cc2)c(OC)c1`, “inactive”.
To `COc1cc(OC)cc(OC(=O)c2cccc(S(=O)(=O)N3CCN(C)CC3)c2)c1` belongs “inactive”; to `O=C(OCC(=O)c1ccc[nH]1)c1cncc(Br)c1`, “inactive”.
Then `COc1cccc(CNc2nc(NCc3cccs3)nc3ccsc23)c1`, with 39.8 µM (active).
For the compound `Cc1ccc(-c2cc(C(=O)N3CCN(c4ncccn4)CC3)c3cc(Br)ccc3n2)o1`, the Potency entry was “inactive”.
To `CCOC(=O)CCc1c(C)c2cc3c(c(C)c2oc1=O)OCN(CCc1ccccc1OC)C3` belongs “inactive”; to `O=C(c1ccc([N+](=O)[O-])cc1)N1CCC(n2nnc3cc(F)ccc32)CC1`, “inactive”; to `O=C(/C=C/c1cccc([N+](=O)[O-])c1)n1cnc2ccccc21`, 20 µM (active).
Take `O=C(CSc1nc(C2CCCCC2)nc2ccccc12)NCc1ccc2c(c1)OCO2`: the Potency entry is “inactive”.
Then `O=C(c1cc2cc(Cl)ccc2[nH]1)N1CCc2ccccc2C1`, with “inactive”; and `CCCNC(=O)Cn1c(=O)/c(=C\c2ccc(-c3ccc([N+](=O)[O-])cc3)o2)s/c1=C\C(=O)C(C)(C)C`, with “inactive”.
To `Cc1ccc(N2C(=O)c3[nH]nc(-c4ccc(Cl)cc4)c3C2c2ccc(F)cc2)cc1` (stereo unspecified) belongs 39.8 µM (active); to `CCOc1cc(NC(=O)c2ccccn2)c(OCC)cc1NC(=O)c1ccc(OC)cc1`, “inactive”; to `COc1ccc(C2=CC(c3ccco3)n3ncnc3N2)cc1` (stereo unspecified), “inactive”.
Then `Cc1cc(N/N=C/c2ccc([N+](=O)[O-])o2)nc2ccccc12`, with “inactive”; and `CC1(C)CC(NC(=O)c2ccc(Cl)c(S(=O)(=O)N(Cc3ccccc3)c3ccccc3)c2)CC(C)(C)N1`, with 22.4 µM (active); and `N#Cc1nc(-c2cccc3ccccc23)oc1NCC1CCCO1` (stereo unspecified), with “inactive”.
As for `CN(/N=C/c1ccc2c(c1)OCO2)c1nc(N2CCOCC2)nc(N2CCOCC2)n1`, the Potency entry is “inactive”.
To `CCN(C(=O)c1ccco1)c1nc(-c2ccc(OC)cc2)cs1` belongs “inactive”; to `CC(C)CC1C(=O)N(Cc2cn(Cc3ccco3)nn2)CCS(=O)(=O)N1Cc1ccc(-c2ccc(F)nc2)cc1` (stereo unspecified), 25.1 µM (active); to `CC1CCN(Cc2cc(=O)oc3cc(O)c(Cl)cc23)CC1`, “inactive”.
To `CCc1ccc(-c2cn3nc(C)c(C)nc3n2)cc1` belongs “inactive”.
Then `COc1cc2c(cc1OC)C(c1ccccc1Cl)N(C)CC2` (stereo unspecified), with “inactive”; and `Nc1ccc(/C=C/C(=O)c2cccs2)cc1`, with “inactive”; and `CC(C)CC1C(=O)N(Cc2cn(CCC3OCCO3)nn2)CCS(=O)(=O)N1Cc1ccc(-c2ccc(F)cc2)cc1` (stereo unspecified), with 35.5 µM (active).
Turning to `CN(C(=O)COC(=O)/C=C/c1ccc2ccccc2n1)C1CCS(=O)(=O)C1` (stereo unspecified), the Potency entry is “inactive”.
Then `N=c1oc2cc(O)ccc2cc1C(=O)Nc1ccc(Br)cc1`, with “inactive”.
As to `Nc1c(Cl)cc(-c2nc3cc(C(=O)NCCO)ccc3c(O)c2O)cc1Cl`, the Potency entry was “inactive”.
Turning to `CCc1nccn1C(=O)c1cnn2c(C(F)F)cc(-c3ccc(C)cc3)nc12`, the Potency is 31.6 µM (active).
Then `COc1cccc(/C=C2/CCC(CN(C)C)C2=O)c1` (stereo unspecified), with 9.47 µM (active); and `Nc1c(C(=O)N/N=C/c2ccccc2Cl)oc2nc(-c3ccccc3)cc(-c3ccco3)c12`, with “inactive”; and `CCN(CC)c1nc2ccccc2nc1C(C#N)C(=O)NCCc1ccccc1` (stereo unspecified), with “inactive”.
Then `CCCC(=O)N(Cc1cc2cc(OC)ccc2nc1O)c1ccccc1OC`, with “inactive”; and `CCN(CCCNC(=O)c1cc(Nc2ccc(OC)cc2)nc2ccccc12)c1cccc(C)c1`, with “inactive”; and `COc1ccc(C2c3ccc4ccccc4c3Oc3ncn(CCCO)c(=N)c32)cc1` (stereo unspecified), with 35.5 µM (active).
Then `C/C(=N\NC(=O)Cc1csc(N2CCOCC2)n1)c1ccc(Cl)c(Cl)c1`, with “inactive”; and `O=C(Nc1ccccc1)Nc1cccc2nsnc12`, with “inactive”; and `Cc1nc(COc2ccccc2Cl)sc1-c1ccnc(N)n1`, with “inactive”.
In the case of `Cc1ccc(S(=O)(=O)NCCC(=O)Oc2ccc3ccc(=O)oc3c2)cc1`, the Potency result was “inactive”.
Then `COc1ccc(OC)c(-c2noc(CSc3nnc(Cc4ccccc4)n3-c3cccc(C)c3)n2)c1`, with 22.4 µM (active); and `COCCCn1c(=N)c(C(=O)NC2CCCC2)cc2c(=O)n3ccccc3nc21`, with “inactive”; and `Cc1ccccc1/C=C/c1nc2ccccc2c(=O)n1CCc1ccccc1`, with “inactive”.
`CCCC(=O)Nc1nc2c(s1)COc1ccccc1-2`: the Potency entry is “inactive”.
To `O=C(CC1Sc2ccccc2NC1=O)OCc1cc(=O)oc2cc(O)ccc12` (stereo unspecified) belongs “inactive”.
In the case of `CCCNC(=O)c1ccc2c(O)c(O)c(-c3ccsc3)nc2c1`, the Potency result was “inactive”.
Then `COc1ccc(/C=C(\C)C(=O)c2c(C)cc(C)nc2O)cc1`, with “inactive”.
With `O=C(CSc1nc2cc(Cl)c(Cl)cc2[nH]1)c1ccc2c(c1)OCO2`, the Potency entry is “inactive”.
Then `O=C1c2ccccc2-c2ncnc3c(N4CCOCC4)cc(N4CCOCC4)c1c23`, with 17.8 µM (active).
With `Cc1ccc(S(=O)(=O)N2CCCc3cc(NS(=O)(=O)c4ccccc4)ccc32)cc1`, the Potency was 39.8 µM (active).
To `CCn1nc(NC(=O)C2CCCO2)c2cc3cccc(C)c3nc21` (stereo unspecified) belongs “inactive”; to `Cc1ccc(OCCn2cnc3ccccc3c2=O)c([N+](=O)[O-])c1`, “inactive”; to `COc1ccccc1N1CCN(C(=O)C2CCN(S(=O)(=O)c3ccccc3F)CC2)CC1`, “inactive”.
With `Nc1cccc2c1C(=O)N(Cc1nnc(-c3ccccc3Br)o1)C2=O`, the Potency result is “inactive”.
On to `N=c1c2c(-c3ccccc3)c(-c3ccccc3)n(Cc3ccccc3)c2ncn1CCCn1ccnc1`, for which the Potency was 35.5 µM (active).
Regarding `COCCN(CCOC)Cc1c(O)ccc2c1O/C(=C\c1ccco1)C2=O`, the Potency entry was “inactive”.
To `Cc1ccc(CN2C(=O)C(C)Oc3ccccc32)cc1` (stereo unspecified) belongs “inactive”; to `O=C(CN1C(=O)c2cccc3cccc1c23)NC1CCCC1`, “inactive”; to `O=C(O)c1ccc(/C=C/c2nc(O)c3c4c(sc3n2)CCC4)cc1`, “inactive”.
Then `Cc1cc(C)c2cc(N)c(Cl)nc2n1`, with “inactive”; and `COc1cccc2sc(N(CCCN(C)C)C(=O)CCS(=O)(=O)c3ccccc3)nc12`, with 20 µM (active).
In the case of `COc1ccc(C2CC(c3ccncc3)=NN2c2ccc(S(N)(=O)=O)cc2)cc1` (stereo unspecified), the Potency entry is “inactive”.
To `Nc1nc(CCl)nc(Nc2ccccc2)n1` belongs 28.2 µM (active); to `COC(=O)c1ccccc1-c1c2ccc(=N)cc-2oc2cc(N)ccc12`, “inactive”.
To `CCCCCCc1cc2cc(-c3nnc(-c4ccccc4O)o3)c(=O)oc2cc1O` belongs “inactive”; to `Cc1ccc(S(=O)(=O)N(CCCO)CC(O)CON=C2c3ccccc3-c3ccccc32)cc1` (stereo unspecified), 20 µM (active); to `Cc1cc(-c2cccs2)c2c(N)c(C(=O)c3ccc4c(c3)OCO4)sc2n1`, “inactive”.
To `Cc1ccc(S(=O)(=O)N2CCN(C(=O)c3ccccn3)CC2)cc1` belongs “inactive”; to `C/C(=N\NC(=O)c1nc2ccccn2c1C)c1cc2ccccc2o1`, “inactive”; to `CC(=O)Nc1sc(/C(C#N)=C\c2cccc(Cl)c2)nc1-c1ccc(C)cc1`, “inactive”.
On to `CCCSC(=S)c1c(C)nn(-c2ccccc2)c1O`, for which the Potency is 22.4 µM (active).
In the case of `Cc1cc(C)c(C(CC(=O)c2cccs2)C(C#N)C#N)c(C)c1` (stereo unspecified), the Potency is 31.6 µM (active).
Then `Cc1nn2c(-c3ccccc3)c(-c3ccccc3)nc2nc1O`, with “inactive”.
As for `Cc1ccccc1-c1nc(C#N)c(N2CCCCC2)o1`, the Potency result is “inactive”.
To `NC(=O)c1ccsc1NC(=O)Cc1ccc([N+](=O)[O-])cc1` belongs “inactive”; to `COc1ccc(NC(=S)N(CCCN2CCCC2)Cc2cccn2Cc2ccc(Cl)cc2)cc1Cl`, 39.8 µM (active); to `CN(C1CCCCC1)S(=O)(=O)c1ccc(SCC(=O)C(C)(C)C)nc1`, “inactive”.
Then `C=CCNc1nc2ccccc2nc1NS(=O)(=O)c1ccc(F)cc1`, with “inactive”; and `Cc1cc(Br)ccc1-n1nc(C)c(/C=N/c2cccc3nsnc23)c1O`, with “inactive”; and `O=S(=O)(c1ccc(F)cc1)N(CC(O)Cn1c2ccccc2c2ccccc21)c1ccccc1` (stereo unspecified), with 22.4 µM (active).
With `CC(=O)Nc1ccc2nc3c(=O)n(C)c(=O)n(C)c3nc2c1`, the Potency result is “inactive”.
Then `O=C(CC1CCCCC1)NCc1nc(-c2ccccc2)no1`, with “inactive”; and `COc1ccc(C[C@H]2CN3C(=NC[C@@H]3C(C)C)N2CCNC(=O)c2ccc(C)c(Br)c2)cc1`, with 20 µM (active).
Consider `COc1cccc(C2C3=C(O)CC(C)(C)CC3=NC(C)=C2C(=O)Nc2nc3ccccc3s2)c1OC` (stereo unspecified), for which the Potency entry was “inactive”.
With `CCNS(=O)(=O)c1ccc(CCC(=O)N2CCc3ccccc3C2)cc1`, the Potency result was “inactive”.
For `COc1ccc(-c2cc3ccc(O)cc3oc2=O)cc1OC`, the Potency result is “inactive”.
With `CCCC(=O)OCCNc1cc(Sc2nccn2C)c2nonc2c1[N+](=O)[O-]`, the Potency is 39.8 µM (active).
For `Cc1c2ccccc2nc2c(F)c(N(C)C)c(F)c(F)c12`, the Potency entry was “inactive”.
Then `CCCn1c(=N)c(S(=O)(=O)c2ccccc2)cc2c(=O)n3ccccc3nc21`, with “inactive”; and `O=C(CSc1ccc2ccccc2c1)NCCc1ccc(O)c(O)c1`, with “inactive”; and `CCc1ccc(OCCn2c(C3CC(=O)N(Cc4ccc(F)cc4)C3)nc3ccccc32)cc1` (stereo unspecified), with 39.8 µM (active).
`Cc1ccnc(NC(=O)CCC(=O)N(CC(=O)NC2CCCCC2)C2CCCC2)c1`: the Potency entry was “inactive”.
Then `N#CCCN(Cc1ccccc1)C(C(=O)NC1CCCCC1)c1cc2ccccc2o1` (stereo unspecified), with 39.8 µM (active); and `CCCOc1ccc(C2c3c(-c4ccccc4O)n[nH]c3C(=O)N2Cc2cccnc2)cc1` (stereo unspecified), with 35.5 µM (active); and `C/C(=N\NC(=O)C1(C)CC1(Br)Br)c1cccc(NC(=O)c2ccc(C)o2)c1` (stereo unspecified), with 35.5 µM (active).

The record behind these values is ChEMBL document CHEMBL1201862, “PubChem BioAssay data set” (2004).
